# From PubChem BioAssay (Tox21)
# Values without a mark were called inactive. Records with an inconclusive call do not appear. Entries that show only a call come without a potency. Active and inactive are the calls of the source. Unless noted, the call rests on the fitted dose curve; in most records, active means well fitted curve in the direction sought with a large enough effect in the repeat runs; inconclusive means weak or mixed curves; inactive means no such curve, though single readings can be large; an effect the other way counts as inactive or inconclusive.
# Assays:
# [1] = target: Thyrotropin receptor (Homo sapiens) (UniProt P16473); test: qHTS assay to identify small molecule antagonists of the thyroid stimulating hormone receptor (TSHR) signaling pathway (AID 1259385; calls by dose curve; further: nearly all actives have a fitted effect of over 20% in size)
# Procedure, shortened: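 Antagonist mode: compound-treated TSHR-expressing HEK293 cells were stimulated with 1.5 ng/mL TSH (final) in presence of Ro20-1724 for 30 min at RT. HTRF cAMP detection after 1 h; each compound tested at 15 concentrations, triplicate.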
# [2] = qHTS assay to identify small molecule agonists of the estrogen receptor alpha (ER-alpha) signaling pathway in the presence of an antagonist - cell viability counter screen (AID 1259386);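 further: series mostly up to about 92 µM; cells exposed to compounds for 22 h at 37 °C before the viability read; nearly all actives have a fitted effect of over 30% in size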
# Procedure, shortened: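 VM7Luc4E2, stripped-serum pre-culture 5 d; 24hr plating; +ICI-182,780 10.0nM final; cpds 15 conc, 22hr, 37C/5% CO2; CellTiter-Fluor added at 21hr, fluorescence 1hr later.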
# [3] = qHTS assay to identify small molecule agonists of the progesterone receptor (PR) signaling pathway - cell viability counter screen (AID 1346799; calls by dose curve; further: nearly all actives have a fitted effect of over 45% in size; further: potency means the concentration at half of the fitted maximal effect)
# Procedure, shortened: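 Multiplexed viability read: CellTiter-Glo luminescence, 30 min RT, following LiveBLAzer FRET measurement on PR-UAS-bla HEK293T cells exposed to compounds 16 hr.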
# [4] = qHTS assay to identify small molecule antagonists of the TGF-beta/Smad signaling pathway - cell viability counter screen (AID 1346824); further: nearly all actives have a fitted effect of over 50% in size
# Procedure, shortened: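 Cytotoxicity counter-screen run in the same wells as the beta-lactamase Smad reporter read: CellTiter-Glo luminescence after 30 min at room temperature. HEK 293T SBE-bla cells had 5 hr compound exposure at 37 C with TGF-beta1 (0.25 ng/mL stock).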
# [5] = qHTS assay to identify small molecule agonists of the TGF-beta/Smad signaling pathway - cell viability counter screen (AID 1346829); further: top concentration of the series differs between compounds; nearly all actives have a fitted effect of over 45% in size
# Procedure, shortened: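 SBE-bla HEK 293T cells plated overnight, compound exposure 5 hr at 37 C. Viability read in the same wells by CellTiter-Glo luminescence after 30 min at room temperature, following the beta-lactamase read.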
# [6] = qHTS assay to identify small molecule agonists of the TGF-beta/Smad signaling pathway (AID 1346859; active means well fitted activation curve with a large enough effect in the signal ratio in the repeat runs, not every such curve was filed as active; the % refers to the signal ratio; further: series mostly up to about 77 µM)
# Procedure, shortened: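 Screening used HEK 293T SBE-bla cells at 4,000/well. Test agents: 5 hr, 37 C. Detection: FRET substrate, 2 hr RT, then excitation 405 nm with emissions at 460 and 530 nm.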
# [7] = target: Thyrotropin-releasing hormone receptor (Homo sapiens) (UniProt P34981); test: qHTS assay to identify small molecule antagonists of the thyrotropin-releasing hormone receptor (TRHR) signaling pathway (AID 1346877; active means well fitted inhibition curve with a large enough effect in the repeat runs, not every such curve was filed as active; further: series mostly up to about 51 µM)
# Procedure, shortened: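 Intracellular calcium fluorescence, read kinetically every second over 3 min, reports TRH-evoked signalling in HEK293 cells carrying TRHR. Test compounds were added 5 min ahead of a 1 nM TRH challenge.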
# [8] = target: Thyrotropin-releasing hormone receptor (Homo sapiens) (UniProt P34981); test: qHTS assay to identify small molecule agonists of the thyrotropin-releasing hormone receptor (TRHR) signaling pathway (AID 1346891; calls by dose curve; further: series mostly up to about 58 µM)
# Procedure, shortened: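 Readout was intracellular calcium fluorescence in TRHR-Hek293 cells. Cells were incubated 18 h, dye-loaded 2 h at 37 °C, and treated with compound in agonist mode.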
# [9] = Caspase-3/7 induction in HepG2 cells by small molecules, qHTS assay (AID 1346978); further: nearly all actives have a fitted effect of over 15% in size
# Procedure, shortened: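 Caspase-3/7 induction was measured by Caspase-Glo 3/7 luminescence (30 min, room temperature) after a 17 hr compound exposure of wild-type HepG2 cells seeded at 2,000 per well and pre-incubated 5 hr.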
# [10] = Caspase-3/7 induction in CHO-K1 cells by small molecules, qHTS assay (AID 1346980); further: nearly all actives have a fitted effect of over 15% in size
# Procedure, shortened: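 Luminescent Caspase-Glo 3/7 read (30min, room temperature) quantified apoptosis induction. Cells were wild-type CHO-K1, treated with compound for 17hr at 37 C and 5% CO2.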
# [11] = Caspase-3/7 induction in HepG2 cells by small molecules, qHTS cell viability counter screen (AID 1346981); further: series mostly up to about 92 µM; nearly all actives have a fitted effect of over 30% in size
# Procedure, shortened: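 HepG2, WT, 2,000 cells/well; 5 hr pre-incubation 37 C/5% CO2; compound pin-transferred from DMSO; 16 hr exposure; CellTiter-Fluor, 1 hr; fluorescence read.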
# [12] = target: Nuclear receptor subfamily 1 group I member 2 (Rattus norvegicus) (UniProt Q9R1A7); test: Rat pregnane X receptor (rPXR) activation by small molecules, qHTS assay (AID 1346983); settings: rPXR luciferase reporter cells, One-Glo luminescence, 24 h; max activation: stronger effect = higher value; further: nearly all actives have a fitted effect of over 20% in size
# Procedure, shortened: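 Luminescent readout (One-Glo luciferase, 30 min room temperature) followed 24 hr compound treatment at 37 C of rPXR cells plated 2,000 per well and preincubated 5hr; qHTS format with compounds delivered in DMSO.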
# [13] = target: Progesterone receptor (Homo sapiens) (UniProt P06401); test: qHTS assay to identify small molecule agonists of the progesterone receptor (PR) signaling pathway (AID 1346784; calls by dose curve; further: nearly all actives have a fitted effect of over 30% in size)
# Procedure, shortened: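 Reporter assay, GripTite PR-UAS-bla HEK 293T cells: 16 hr exposure to DMSO-dissolved compounds at 37C, 5% CO2, in steroid-depleted (2% charcoal-stripped FBS) medium; beta-lactamase measured by FRET fluorescence.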
# [14] = Caspase-3/7 induction in CHO-K1 cells by small molecules, qHTS cell viability counter screen (AID 1346979); further: nearly all actives have a fitted effect of over 35% in size
# Procedure, shortened: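 Following a 5hr settling period, CHO-K1 cells at 1,500 per well received DMSO-dissolved compounds. Cell viability was quantified 16hr later by CellTiter-Fluor fluorescence, measured after 1hr with reagent at 37C.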
# [15] = target: Cytochrome P450 2D6 (Homo sapiens) (UniProt P10635); test: Cytochrome P450 Family 2 Subfamily D Member 6 (CYP2D6) small molecule antagonists: luciferase reporter qHTS assay (AID 1671196); further: nearly all actives have a fitted effect of over 50% in size; further: potency means the concentration at half of the fitted maximal effect
# Procedure, shortened: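 Read-out is luminescence from luciferin formed by CYP2D6 turnover of a proluciferin substrate, recorded as relative luminescence units. Reactions ran 1 h at room temperature after NADPH regeneration solution was added.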
# [16] = target: Progesterone receptor (Homo sapiens) (UniProt P06401); test: qHTS assay to identify small molecule antagonists of the progesterone receptor (PR) signaling pathway (AID 1346795; active means well fitted inhibition curve with a large enough effect in the signal ratio in the repeat runs, not every such curve was filed as active; the % refers to the signal ratio)
# Procedure, shortened: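 Stimulus R5020 at 1 nM final; cells HEK293T PR-UAS-bla; medium with 2% charcoal-stripped FBS; compound exposure 16 hr at 37C, 5% CO2; detection by FRET beta-lactamase substrate, 2 hr, room temperature.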
# [17] = qHTS assay to identify small molecule antagonists of the progesterone receptor (PR) signaling pathway - cell viability counter screen (AID 1346798); further: nearly all actives have a fitted effect of over 50% in size; further: potency means the concentration at half of the fitted maximal effect
# Procedure, shortened: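 In the same plates used for the beta-lactamase readout, cell viability of compound- and R5020-treated PR-UAS-bla HEK293T cells (16 hr, 37C) was assessed by CellTiter-Glo luminescence.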
# [18] = target: Nuclear receptor subfamily 1 group I member 2 (Homo sapiens) (UniProt O75469); test: Human pregnane X receptor (PXR) small molecule agonists, qHTS assay (AID 1346982); further: nearly all actives have a fitted effect of over 35% in size; further: potency means the concentration at half of the fitted maximal effect
# Procedure, shortened: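 Luciferase signal from ONE-Glo (30 min, room temperature) measured activation of hPXR-driven CYP3A4 reporter expression in PXR-Luc HepG2 cells treated with compounds for 24 hr at 37 C.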
# [19] = Human pregnane X receptor (PXR) small molecule agonists, qHTS cell viability counter screen (AID 1346977); further: nearly all actives have a fitted effect of over 50% in size
# Procedure, shortened: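 In each well, the PXR reporter HepG2 line was checked for viability: CellTiter-Fluor reagent added 23hr post-dosing, fluorescence read after 1hr incubation at 37C.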
# [20] = target: Nuclear receptor subfamily 1 group I member 2 (Homo sapiens) (UniProt O75469); test: CYP3A4 induction through human pregnane X receptor (PXR) by small molecules, qHTS assay (AID 1346984); further: nearly all actives have a fitted effect of over 40% in size; further: potency means the concentration at half of the fitted maximal effect
# Procedure, shortened: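 Luminescence readout: luciferase signal after One-Glo (30 min, room temperature), following 3 h at 37C with 3uM final Luciferin-IPA P450 substrate. Cells were DPX-2 (HepG2, PXR/CYP3A4-luc co-transfected) dosed for 24 h.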
# Chain of Thyrotropin receptor (Homo sapiens) (P16473 whole entry, looked up): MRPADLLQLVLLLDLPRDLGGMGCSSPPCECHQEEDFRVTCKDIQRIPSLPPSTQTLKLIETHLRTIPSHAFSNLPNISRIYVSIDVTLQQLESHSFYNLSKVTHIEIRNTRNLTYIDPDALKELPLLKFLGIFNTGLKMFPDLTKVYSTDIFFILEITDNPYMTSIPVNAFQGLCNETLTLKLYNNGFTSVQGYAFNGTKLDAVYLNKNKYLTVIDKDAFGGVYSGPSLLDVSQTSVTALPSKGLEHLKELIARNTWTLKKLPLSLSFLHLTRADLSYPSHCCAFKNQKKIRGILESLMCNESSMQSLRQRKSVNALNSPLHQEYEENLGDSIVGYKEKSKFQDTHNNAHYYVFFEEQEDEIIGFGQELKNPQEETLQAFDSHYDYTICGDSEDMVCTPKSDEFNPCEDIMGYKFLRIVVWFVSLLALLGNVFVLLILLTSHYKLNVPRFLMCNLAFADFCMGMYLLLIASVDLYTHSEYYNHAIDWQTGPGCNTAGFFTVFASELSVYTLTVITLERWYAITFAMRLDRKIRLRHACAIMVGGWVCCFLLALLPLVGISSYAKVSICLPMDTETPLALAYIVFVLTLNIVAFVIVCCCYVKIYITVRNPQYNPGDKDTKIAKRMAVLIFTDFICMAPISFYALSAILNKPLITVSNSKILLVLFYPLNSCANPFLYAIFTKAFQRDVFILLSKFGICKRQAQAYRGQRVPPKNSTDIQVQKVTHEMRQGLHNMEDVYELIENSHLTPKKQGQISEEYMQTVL
# Chain of Nuclear receptor subfamily 1 group I member 2 (Homo sapiens) (O75469 whole entry, looked up): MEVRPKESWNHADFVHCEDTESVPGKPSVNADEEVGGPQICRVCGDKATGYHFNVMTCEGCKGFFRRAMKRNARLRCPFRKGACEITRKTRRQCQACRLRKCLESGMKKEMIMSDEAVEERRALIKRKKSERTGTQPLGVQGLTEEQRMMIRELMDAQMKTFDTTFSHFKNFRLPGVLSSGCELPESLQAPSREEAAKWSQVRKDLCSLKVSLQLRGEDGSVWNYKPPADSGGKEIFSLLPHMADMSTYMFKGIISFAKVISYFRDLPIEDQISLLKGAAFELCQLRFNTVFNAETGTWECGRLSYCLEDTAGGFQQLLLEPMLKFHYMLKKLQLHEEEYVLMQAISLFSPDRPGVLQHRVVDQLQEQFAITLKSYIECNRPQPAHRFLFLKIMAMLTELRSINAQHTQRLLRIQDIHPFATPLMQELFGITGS
# Chain of Progesterone receptor (Homo sapiens) (P06401 whole entry, looked up): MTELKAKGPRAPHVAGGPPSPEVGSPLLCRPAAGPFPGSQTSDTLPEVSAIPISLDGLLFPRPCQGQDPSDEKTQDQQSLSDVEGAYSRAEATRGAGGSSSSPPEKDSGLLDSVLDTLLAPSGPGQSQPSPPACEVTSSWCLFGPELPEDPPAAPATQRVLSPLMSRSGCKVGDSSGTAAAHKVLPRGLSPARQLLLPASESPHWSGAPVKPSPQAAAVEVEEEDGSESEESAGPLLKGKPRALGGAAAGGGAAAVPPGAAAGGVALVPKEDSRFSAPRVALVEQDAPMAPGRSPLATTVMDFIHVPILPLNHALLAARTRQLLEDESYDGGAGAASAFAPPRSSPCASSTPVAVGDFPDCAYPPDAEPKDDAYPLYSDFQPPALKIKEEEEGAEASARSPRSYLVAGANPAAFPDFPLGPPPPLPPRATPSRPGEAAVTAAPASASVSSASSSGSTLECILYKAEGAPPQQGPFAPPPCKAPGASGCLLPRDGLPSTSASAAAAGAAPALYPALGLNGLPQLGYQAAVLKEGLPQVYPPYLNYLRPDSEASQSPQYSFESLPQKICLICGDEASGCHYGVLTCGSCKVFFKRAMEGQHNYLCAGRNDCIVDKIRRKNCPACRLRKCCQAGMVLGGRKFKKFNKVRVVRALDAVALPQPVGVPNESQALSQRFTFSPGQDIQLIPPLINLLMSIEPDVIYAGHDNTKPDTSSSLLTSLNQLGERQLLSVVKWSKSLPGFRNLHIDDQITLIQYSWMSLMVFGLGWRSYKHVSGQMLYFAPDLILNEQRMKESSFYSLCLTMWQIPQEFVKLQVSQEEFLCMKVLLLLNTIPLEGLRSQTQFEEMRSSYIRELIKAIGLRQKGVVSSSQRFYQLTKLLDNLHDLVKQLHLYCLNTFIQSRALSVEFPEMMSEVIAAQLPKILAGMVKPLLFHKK
# Chain of Nuclear receptor subfamily 1 group I member 2 (Rattus norvegicus) (Q9R1A7 whole entry, looked up): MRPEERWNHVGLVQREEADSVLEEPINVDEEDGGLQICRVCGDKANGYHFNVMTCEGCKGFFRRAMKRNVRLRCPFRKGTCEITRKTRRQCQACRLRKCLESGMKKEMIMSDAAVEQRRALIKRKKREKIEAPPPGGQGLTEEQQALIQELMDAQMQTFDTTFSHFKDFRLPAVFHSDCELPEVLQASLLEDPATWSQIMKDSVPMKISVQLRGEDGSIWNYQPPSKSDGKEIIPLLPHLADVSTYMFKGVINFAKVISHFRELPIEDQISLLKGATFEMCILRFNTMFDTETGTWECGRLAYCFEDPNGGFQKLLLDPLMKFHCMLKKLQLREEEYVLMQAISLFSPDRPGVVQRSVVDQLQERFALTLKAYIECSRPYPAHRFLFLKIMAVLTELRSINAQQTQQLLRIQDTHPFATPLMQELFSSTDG
# Chain of Thyrotropin-releasing hormone receptor (Homo sapiens) (P34981 whole entry, looked up): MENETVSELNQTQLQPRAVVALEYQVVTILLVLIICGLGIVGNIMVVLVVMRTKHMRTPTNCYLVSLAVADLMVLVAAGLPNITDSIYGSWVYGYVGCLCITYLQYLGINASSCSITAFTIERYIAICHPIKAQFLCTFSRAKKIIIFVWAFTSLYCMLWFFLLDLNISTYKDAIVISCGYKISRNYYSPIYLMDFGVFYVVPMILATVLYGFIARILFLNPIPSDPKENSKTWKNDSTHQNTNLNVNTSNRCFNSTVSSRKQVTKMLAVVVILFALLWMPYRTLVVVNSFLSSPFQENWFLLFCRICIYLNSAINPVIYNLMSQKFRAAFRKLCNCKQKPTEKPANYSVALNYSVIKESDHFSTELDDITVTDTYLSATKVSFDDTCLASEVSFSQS
# Chain of Cytochrome P450 2D6 (Homo sapiens) (P10635 whole entry, looked up): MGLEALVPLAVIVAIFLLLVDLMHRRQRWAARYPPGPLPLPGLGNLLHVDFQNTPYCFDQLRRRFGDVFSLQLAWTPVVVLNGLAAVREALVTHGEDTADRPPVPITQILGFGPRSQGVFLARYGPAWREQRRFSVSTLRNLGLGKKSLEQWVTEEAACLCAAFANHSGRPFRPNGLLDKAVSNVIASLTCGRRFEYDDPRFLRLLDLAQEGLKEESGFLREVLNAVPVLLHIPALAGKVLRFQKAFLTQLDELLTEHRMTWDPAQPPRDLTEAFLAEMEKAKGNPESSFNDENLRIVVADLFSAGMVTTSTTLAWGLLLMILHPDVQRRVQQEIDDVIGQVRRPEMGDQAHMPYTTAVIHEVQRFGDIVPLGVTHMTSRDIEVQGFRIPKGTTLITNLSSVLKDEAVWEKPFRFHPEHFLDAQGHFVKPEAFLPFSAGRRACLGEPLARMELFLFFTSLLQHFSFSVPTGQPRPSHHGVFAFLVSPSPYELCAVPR
Compound,Potency [1],Potency [2],Potency [3],outcome [4],Potency [5],Potency [6],outcome [7],outcome [8],Potency [9],outcome [10],Potency [11],max activation [12],Potency [13],Potency [14],Potency [15],Potency [16],Potency [17],Potency [18],Potency [19],Potency [20]
O=C(O)CN1C(=O)c2cccc3cccc(c23)C1=O,inactive,inactive,inactive,inactive,inactive,inactive,inactive,inactive,inactive,inactive,inactive,-2.76%,–,–,–,–,–,–,–,–
Cc1ccc(Nc2c(F)cccc2Cl)c(CC(=O)O)c1,inactive,inactive,–,inactive,inactive,inactive,inactive,inactive,inactive,inactive,–,–,inactive,inactive,inactive,–,–,–,–,–
Cc1ccc2c(c1)CCCN2,inactive,–,–,inactive,inactive,inactive,inactive,inactive,inactive,inactive,inactive,–,inactive,–,28.3 µM (active),inactive,inactive,–,–,–
CC(CCc1ccc(O)cc1)NCCc1ccc(O)c(O)c1 (configuration not stated),inactive,–,inactive,inactive,inactive,inactive,inactive,inactive,inactive,inactive,inactive,–,inactive,–,15.5 µM (active),inactive,inactive,inactive,–,–
C=CC(=O)O,inactive,–,–,inactive,–,inactive,–,–,inactive,inactive,inactive,-1.96%,inactive,–,inactive,inactive,–,inactive,inactive,inactive
Cc1c[nH]c2ccccc12,inactive,–,inactive,inactive,–,inactive,inactive,inactive,inactive,inactive,inactive,-6.59%,inactive,inactive,inactive,inactive,inactive,inactive,inactive,inactive
CCCCCCCC(=O)Oc1c(Br)cc(C#N)cc1Br,inactive,–,–,inactive,inactive,inactive,inactive,inactive,inactive,inactive,–,–,inactive,–,–,–,–,inactive,inactive,–
CCN(CC)CCOc1ccccc1C(=O)CCc1ccccc1,inactive,–,9.44 µM (active),inactive,inactive,inactive,inactive,inactive,inactive,inactive,inactive,4.09%,inactive,inactive,0.692 µM (active),inactive,11.9 µM (active),26.6 µM (active),–,14.1 µM (active)
